Inconclusive results are not listed. Unmarked numbers belong to inactive results. The call rests on the fitted dose curve; in most records, active means well fitted cell-killing curve with a large enough effect; inconclusive means small, poorly fitted or top-dose-only effect; inactive means no such curve, though single readings can be large or run the other way.

A short description of this assay: qHTS of pediatric cancer cell lines to identify multiple opportunities for drug repurposing: Primary screen for Rh41 cells (AID 1347108).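 Further: luminescence drop marks cytotoxic hits; nearly all actives have a fitted effect of over 70% in size.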 The settings on record: Rh41 rhabdomyosarcoma viability, CellTiter-Glo luminescence, 48 h; series mostly up to 46 µM; activity change, negative = cytotoxic: at the top concentration. In outline:
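Following a 5-hour attachment period, cells at 500-1,000/well received compounds and were cultured for 48 hours. CellTiter-Glo was added and luminescence read to estimate viable, metabolically active cells.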
Regarding `O=c1n(Cl)c(=O)n(Cl)c(=O)n1Cl`, the “activity change, negative = cytotoxic” value was 28%.
The result for `c1ccc2nc(N3CCNCC3)ccc2c1` reads 3.82%.
The result for `CCOC(=O)c1ncn2c1CN(C)C(=O)c1c(I)cccc1-2` reads 22.3%; that for `O=C(CCCCl)c1ccc(F)cc1`, 25.5%.
On to `C=CCN1CC[C@]23CCCC[C@H]2[C@H]1Cc1ccc(O)cc13`, for which the “activity change, negative = cytotoxic” value was -1.38%.
The result for `CCCCC1C(=O)NC(=O)N(C2CCCCC2)C1=O` (stereo not given) reads 17.9%; that for `CCC(=O)C(CCN(C)C)(c1ccccc1)c1ccccc1`, 4.37%.
The result for `CN1CCc2cc(Cl)c(O)cc2[C@H]2c3ccccc3CC[C@@H]21` reads -6.28%; that for `CC(CC(C#N)(c1ccccc1)c1ccccc1)N(C)C` (stereo not given), -25% [at 92.7 µM].
For `NC(=O)CN1CCCC1=O`, the “activity change, negative = cytotoxic” value is 24.3%.
The result for `CCCC(C)C1(CC)C(=O)N=C(S)NC1=O` (stereo not given) reads 26.4%; that for `OC(O)C(Cl)(Cl)Cl`, 24.4%; that for `Oc1ccc2[nH]cc(CCCCN3CC=C(c4ccccc4)CC3)c2c1`, -6.99%.
The result for `CCN(CC)C(C)C(=O)c1ccccc1` (stereo not given) reads 36.2%.
The result for `CNC(C)Cc1ccccc1OC` (stereo not given) reads -5.62%.
`CC(Cc1ccccc1)NCc1ccccc1Cl` (stereo not given): the “activity change, negative = cytotoxic” value was -10.1%.
As to `CC(C)=C[C@@H]1[C@@H](C(=O)OCc2coc(Cc3ccccc3)c2)C1(C)C`, the “activity change, negative = cytotoxic” value is 14.1%.
`OC(c1ccccc1)(c1ccccc1)C1CCNCC1`: the “activity change, negative = cytotoxic” value is 22.6%.
For the molecule `CCOC(=O)NC(O)C(Cl)(Cl)Cl` (stereo not given), the “activity change, negative = cytotoxic” value was 4.57%.
The result for `ClCc1cccc(Cl)c1` reads 9.02%.
The result for `Oc1ccc([C@H]2CNCc3c2ccc(O)c3O)cc1O` reads 7.57%.
As for `CC(CC(C(N)=O)(c1ccccc1)c1ccccc1)N(C)C` (stereo not given), the “activity change, negative = cytotoxic” value was 13.6%.
The result for `CN(C)CCc1c[nH]c2ccccc12` reads -16.3% [at 155 µM]; that for `Cc1cccc(Cc2cnc[nH]2)c1C`, -6.03%; that for `O=C(N[C@H]1N=C(c2ccccc2F)c2cccc3c2N(CC3)C1=O)c1cc2ccccc2[nH]1`, 16.2%.
The result for `NC(=O)OCCCc1ccccc1` reads 34.6%.
`Cc1ccc(N=CN(C)C=Nc2ccc(C)cc2C)c(C)c1`: the “activity change, negative = cytotoxic” value was 19.9%.
The result for `C[C@H](N)[C@H](O)c1ccc(O)c(O)c1` reads 1.38%.
Consider `CC(C)[N+](C)(CCC(C(N)=O)(c1ccccc1)c1ccccc1)C(C)C`, for which the “activity change, negative = cytotoxic” value is -2.89%.
The result for `COc1cc(CC#N)cc(OC)c1OC` reads 29.7%.
The result for `C[C@@H]1CC[C@H]2[C@@H](C)C(=O)O[C@@H]3O[C@@]4(C)CC[C@@H]1[C@]32OO4` reads -2%; that for `CC(C)=CCN1CC[C@@]2(C)c3cc(O)ccc3C[C@@H]1[C@@H]2C`, -14.2% [at 92.7 µM].
The result for `ClCCCN1CCN(c2cccc(Cl)c2)CC1` reads 14.1%.
`CN1C(=O)CN=C(c2ccccc2)c2cc([N+](=O)[O-])ccc21`: the “activity change, negative = cytotoxic” value is 19.9%.
The result for `Cc1c(Cl)c(=O)oc2cc(OP(=O)(OCCCl)OCCCl)ccc12` reads 19.4%.

The values above are taken from PubChem BioAssay (NCATS).
